# Laboratory results as given in PubChem BioAssay AID1851 (National Center for Advancing Translational Sciences (NCATS), 2009).
# Values joined by “and” are separate entries in the source; they are usually repeats but may differ in a detail not shown here. Equal entries are not always repeated. Out of some 16,000 compounds screened, about 5,700 (36%) were called active. Roughly 24% stayed inconclusive and do not appear here. This is one part of the list. Values without a mark were called inactive. Calls follow the shape of the dose curve; as a rule, active = well fitted curve in the direction sought with a large enough effect; inconclusive = small, poorly fitted or top-dose-only effect, or effect the other way; inactive = no such curve, though single readings can be large or run the other way.
# Target: Cytochrome P450 1A2 (Homo sapiens) (UniProt P05177)
# Assay: Cytochrome panel assay with activity outcomes
# Conditions: recombinant CYP, pro-luciferin dealkylation, luminescence, p450-cyp1a2; series mostly up to 57.1 µM
# % is scaled to controls: 0 for no effect and ±100 for the full control effect.
# Sequence of Cytochrome P450 1A2 (Homo sapiens) (P05177 whole entry, looked up): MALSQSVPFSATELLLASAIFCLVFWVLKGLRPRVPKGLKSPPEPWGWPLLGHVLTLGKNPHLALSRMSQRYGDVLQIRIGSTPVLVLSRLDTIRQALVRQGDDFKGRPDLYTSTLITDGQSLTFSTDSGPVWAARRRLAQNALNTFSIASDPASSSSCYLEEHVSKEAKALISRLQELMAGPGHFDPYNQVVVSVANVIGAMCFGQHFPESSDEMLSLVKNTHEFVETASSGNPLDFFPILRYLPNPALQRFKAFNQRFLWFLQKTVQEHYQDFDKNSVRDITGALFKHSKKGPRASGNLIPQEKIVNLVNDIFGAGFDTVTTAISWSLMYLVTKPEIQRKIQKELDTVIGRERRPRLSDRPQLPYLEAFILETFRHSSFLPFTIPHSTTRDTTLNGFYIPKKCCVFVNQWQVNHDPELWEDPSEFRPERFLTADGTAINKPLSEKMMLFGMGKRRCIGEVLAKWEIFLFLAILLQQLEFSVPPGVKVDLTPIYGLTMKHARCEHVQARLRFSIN
Compound,AC50,"activity, negative = inhibition"
O=C(O)C1=C/C(=C(/c2ccccc2)c2cc(C(=O)O)c(O)c3ccccc23)c2ccccc2C1=O,,-21.5% [at 11.4 µM] and -13.1% [at 11.4 µM]
COc1cccc(Nc2ncc3ncc(=O)n(CCC#N)c3n2)c1,1 µM (active),
COc1ccc(C(=O)c2c[nH]c(C(=O)NCc3cccs3)c2)cc1,inactive,
CN(C)S(=O)(=O)c1ccc(NC(=O)c2cc(F)c(F)cc2Cl)cc1,inactive,
Cc1noc(C)c1-c1nc(N(C)C)c2ccccc2n1,0.0398 µM (active),
CC(=O)O[C@]1(C)N=NC2(CCCCC2)O1,,-9.6% [at 11.4 µM]
CS(=O)(=O)Nc1cccc(-c2cc(Nc3ccccc3)ncn2)c1,0.398 µM (active),
Cc1cc(C)nc(SCC(=O)N/N=C\c2sccc2C)n1,12.6 µM (active),
CS(=O)(=O)Nc1cccc(-c2cc(NCc3cccs3)ncn2)c1,6.31 µM (active),
COc1ccccc1C(=O)NCCn1cc(SCC(=O)Nc2nnc(C)s2)c2ccccc21,12.6 µM (active),
Cc1noc(C)c1-c1nccc(N2CCN(C)CC2)n1,2 µM (active),
O=C(O)c1ccc([N+](=O)[O-])c(P(=O)(O)O)c1,,-9.8% [at 11.4 µM]
N#Cc1cccc(-c2nc(N3CCNCC3)c3ccccc3n2)c1,2.51 µM (active),
Nc1ccc(-c2sc(N)nc2-c2ccccc2)cc1,8.91 µM (active),
C[C@@]1(CCOCc2ccccc2)NC(=O)NC1=O,,-13.5% [at 11.4 µM]
O=[N+]([O-])c1ccc2c(c1)Cc1cc(N=Cc3ccc4c(c3)OCO4)ccc1-2,0.794 µM (active),
CN1CCN(CCCN2c3ccccc3Sc3ccc(Cl)cc32)CC1,1 µM (active) and 2.51 µM (active),
CCOc1[nH]n(-c2ccccc2)c(=O)c1C=Nc1ccc(Cl)cc1,2 µM (active),
COc1ccc(CN2CCN(C(=O)CC(C)C)CC2)c(OC)c1OC,inactive,
CC(=O)Nc1cc(C(F)(F)F)ccc1Oc1cccc(Br)c1,10 µM (active),
CCc1cccc(N(C)C(N)=Nc2cccc3ccccc23)c1,inactive,
O=[N+]([O-])c1ccc2c(c1)S(=O)c1ccccc1-2 (centres undefined),0.2 µM (active),
Cc1cc(C)n(-c2cc(N3CCN(S(=O)(=O)c4ccc(C)c(C)c4)CC3)ccc2[N+](=O)[O-])n1,inactive,
COc1cccc(-c2cc(NCc3cnc(C)cn3)ncn2)c1,5.01 µM (active),
Cn1c([N+](=O)[O-])cnc1CN1CCN(CCO)CC1,,9.16% [at 2.29 µM]

Compound,AC50,"activity, negative = inhibition"
O=C(NCCCN1CCOCC1)c1cc2c(s1)CSC2,inactive,
CCC/C=C(\CCC)C(NC(=O)c1ccc(C(F)(F)F)cc1)c1ccc(C(F)(F)F)cc1 (centres undefined),inactive,
O=C(O)c1ccc(OCc2ccccc2)c(Cl)c1,,-3.18% [at 2.29 µM]
Cc1ccc(S(=O)(=O)NNc2ccccc2)cc1,2.82 µM (active),
Cc1ccc(S(=O)(=O)Nc2ccccc2C=O)cc1,,-16% [at 11.4 µM]
CC(C)(C)C(=O)N(CCN(C(=O)C(C)(C)C)c1ccccc1)c1ccccc1,inactive,
COc1ccc(C(=O)N2CCC[C@@]3(CCN(Cc4ccc(C#N)cc4)C3)C2)cc1,inactive,
C[C@@]12C=CC(=O)C=C1CC[C@@H]1[C@@H]2[C@H](O)C[C@]2(C)[C@@H]1CC[C@]2(O)C(=O)CO,,-4.7% [at 25.6 µM]
NCc1ccccc1CC(=O)N[C@@H]1C(=O)N2C(C(=O)O)=C(CSc3nnnn3CC(=O)O)CS[C@@H]12,inactive,
CC(C)=CCC/C(C)=C/CO/N=C1/[C@H]2O[C@@H]2[C@@H](O)[C@H]2[C@H]1CCn1c(=O)n(Cc3cc4c(cc3Cl)OCO4)c(=O)n12,,-2.22% [at 11.4 µM]
CCN(C(=O)COc1cc(=O)n(C)c2ccccc12)c1cccc(Cl)c1,15.8 µM (active),
Cc1nnc(NS(=O)(=O)c2ccc(N)cc2)s1,,-3.75% [at 25.6 µM]
COc1ccc(NC(=O)c2ccc(C)cc2Cl)c([N+](=O)[O-])c1,2 µM (active),
COc1cccc(-n2ccnc2SCC(=O)Nc2nccs2)c1,1.26 µM (active),
CCOC(=O)Cc1c(C)nc2c(C#N)c[nH]n2c1=O,inactive,
Cc1cccc(NC(=O)CCSc2nc(C)cc(C)n2)c1,14.1 µM (active),
ON(CCc1ccccn1)Cc1ccccc1,2.51 µM (active),
Cc1ccccc1-c1nccc(NCc2cccs2)n1,0.501 µM (active),
O=C(O)CCNc1ccccc1C(=O)O,,-11.9% [at 11.4 µM]
CCN(CC)CCNC(=O)c1cc(S(C)(=O)=O)ccc1OC,inactive,
Cn1sc(NC(=O)c2ccccc2)nc1=O,inactive,
Fc1ccc(NC(=S)NCCc2ccccc2)c(F)c1F,5.62 µM (active),
CNc1ccc(Br)cc(C(=O)/C=C/c2ccc3c(c2)OCO3)c1=O,3.16 µM (active),
CCOC(=O)Nc1ccc2c(c1)OCO2,1.26 µM (active),
O=C(CCCNS(=O)(=O)c1cccc2nsnc12)NCCc1ccccc1,25.1 µM (active),

Compound,AC50,"activity, negative = inhibition"
Cc1cc(NC(=O)c2ccc(S(=O)(=O)Nc3ccccc3)cc2)no1,5.01 µM (active),
Cc1cc(S(=O)(=O)NCCCN2CCOCC2)ccc1F,inactive,
Cc1nn(CC(=O)NCCN2CCOCC2)c(C)c1[N+](=O)[O-],inactive,
COC(=O)CSc1ccc2nnc(-c3ccc(F)cc3)n2n1,1.58 µM (active),
CCOC(=O)CCN1C(=O)[C@H]2[C@@H]3[C@H](O)C=CC(=O)[C@H]3CC[C@H]2C1=O,,-6.05% [at 11.4 µM]
C[C@@H]1C[C@@H]2[C@H]3CCC4=CC(=O)C=C[C@]4(C)[C@]3(Cl)[C@@H](O)C[C@@]2(C)[C@@]1(O)C(=O)CO,inactive,
CN(C)C(=O)c1ccc(-c2ccc3ncnc(Nc4ccc(F)cc4)c3c2)cc1,20 µM (active),
O=S(=O)(/N=C(\Sc1ccccc1)c1ccccc1)c1ccc(Cl)cc1,8.91 µM (active),
Cn1c(=O)c2[nH]c(-c3ccc(S(=O)(=O)O)cc3)nc2n(C)c1=O,inactive,
CO[C@]1(NC(=O)[C@H](C(=O)O)c2ccc(O)cc2)C(=O)N2C(C(=O)O)=C(CSc3nnnn3C)CO[C@H]21,,-1.45% [at 25.6 µM]
CCOc1nc(N=C(N)N)nc2c(C)cccc12,0.178 µM (active),
COc1cc(N=C(N)N=C(N)N)c2ncccc2c1,0.398 µM (active),
COC(=O)c1[nH]c2ccc(Br)cc2c1NC(=O)CN1CCCc2ccccc21,5.01 µM (active),
Cc1noc(C)c1-c1cc(NCc2cccnc2)ncn1,1 µM (active),
CC(C)NC[C@H](O)c1cc(O)cc(O)c1,inactive,
COc1cccc(OCc2nnc(SCC(=O)NCc3ccco3)n2C)c1,inactive,
C#CCCCO/N=C1/C[C@@H](O)[C@@H](O)[C@@H]2[C@@H]3C(=O)N(CC)C(=O)[C@H]3CC[C@@H]12,,-3.56% [at 11.4 µM]
Cc1ccccc1-c1cncnc1NCc1cccnc1,15.8 µM (active),
Cc1ccc(C(=O)NCCNc2ccc(Cl)cc2[N+](=O)[O-])o1,2 µM (active),
CC(C)NC1(C(N)=O)CCN(Cc2ccccc2)CC1,,7.61% [at 2.29 µM]
CCOC(=O)CCN1C(=O)[C@H]2[C@H]3[C@H](O)[C@H](O)C/C(=N/OCc4ccccc4)[C@H]3CC[C@@H]2C1=O,,-13.8% [at 11.4 µM]
O=[N+]([O-])c1cccc(-c2nc(-c3ccncc3)no2)c1,0.631 µM (active),
c1ccc(CN(CC2=NCCN2)c2ccccc2)cc1,inactive,
O=c1ccn([C@@H]2O[C@@H](COP(=O)(O)OP(=O)(O)O)[C@H](O)[C@@H]2O)c(=O)[nH]1,inactive,
CCOc1ccccc1/C=C(\C#N)C(N)=O,2 µM (active),

Compound,AC50,"activity, negative = inhibition"
c1cc(CNCCCN2CCOCC2)ccn1,inactive,
O=C(Nc1cc(-c2nc3ccccc3s2)ccc1Cl)c1ccc2c(c1)OCO2,1.41 µM (active),
COc1ccc(O[C@H]2C=C[C@@H](c3ccccc3)O[C@H]2COC(=O)CC/C(C)=N/O[C@@H]2O[C@H](COC(C)=O)[C@H](OC(C)=O)[C@H](OC(C)=O)[C@H]2OC(C)=O)cc1,,7.86% [at 11.4 µM]
Cc1cccc(OCC(=O)N2CCC(N3CCCCCC3)CC2)c1,inactive,
CN(C)CCn1c(=O)n(Cc2ccco2)c(=O)c2c3c(sc21)CCCCC3,2.24 µM (active),
COc1ccccc1NS(=O)(=O)c1cccc(C(=O)OCC(=O)Nc2cc(C)on2)c1,14.1 µM (active),
CCNc1ncc2nc(-c3ccccc3)c(=O)n(C3CC3)c2n1,2.51 µM (active),
O/N=C/c1ccccc1OCc1ccc(Cl)cc1,2.24 µM (active),
Cc1cc(C(=O)OCC(=O)NCCC(C)C)c2ccccc2n1,4.47 µM (active),
CS(=O)(=O)Nc1cccc(-c2cncnc2Nc2ccc(F)cc2)c1,5.01 µM (active),
CN(N=O)C(=O)N[C@H]1[C@@H](O)[C@H](O)[C@H](CO)O[C@@H]1O,,-6.54% [at 25.6 µM]
C#CCCCO/N=C1/C[C@@H](O)[C@@H](O)[C@@H]2[C@@H]3C(=O)N([C@@H](C)c4ccccc4)C(=O)[C@H]3CC[C@H]12,,0.735% [at 11.4 µM]
c1ncc(-c2ccc3c(c2)OCO3)c(NCCc2cnc[nH]2)n1,0.398 µM (active),
NCCC(=O)NCCc1cnc[nH]1,inactive,
COc1cc(CC(=O)O)ccc1O,inactive,
CCOC(=O)c1c(C)nc2c(c1-c1ccccc1)C(=O)CC(C)(C)C2,14.1 µM (active),
Fc1nc(N2CCCC2)c(F)c(Oc2ccccc2Oc2c(F)c(F)nc(N3CCCC3)c2F)c1F,inactive,
Cc1ccc(N2C(=O)CC(c3ccsc3)C3=C2CC(C)(C)CC3=O)cc1 (centres undefined),inactive,
O=C(Nc1ccc(N2CCCCC2)cc1)c1cncc(Br)c1,4.47 µM (active),
COc1ccc(OC)c2[nH]c(=O)c(CCNC(=O)c3ccc(S(=O)(=O)N4CCCC4)cc3)cc12,inactive,
O=C1COc2ccccc2CN1,inactive,
Cc1ccc(S(=O)(=O)N2CCN(C(=O)c3ccccc3)C2C(C)C)cc1 (centres undefined),inactive,
COc1ccc(S(=O)(=O)N(C)CC(=O)NCc2ccco2)cc1,inactive,
CCCCNc1c(C(=O)OCC)c(C)nc2c1cnn2CC,63.1 nM (active) and 631 nM (active),
